# Experimental data reported in PubChem BioAssay (NCATS).
# Where “and” joins values, the source holds several entries; their conditions need not be identical. Equal entries are not always repeated. A number with no mark means an inactive call. Records with an inconclusive call do not appear. Where a call stands in place of a potency, no number is given. Calls of active or inactive are those of the source. Unless noted, the call rests on the fitted dose curve; in most records, active means well fitted curve in the direction sought with a large enough effect; inconclusive means small, poorly fitted or top-dose-only effect, or another doubt; inactive means no such curve, though single readings can be large; an effect the other way counts as inactive or inconclusive.
# Assays:
# [1] = target: Tumor necrosis factor (Homo sapiens) (UniProt P01375); test: qHTS assay to identify small molecules that stimulate Tumor Necrosis Factor-alpha (TNF-alpha) secretion (AID 651757; active means well fitted curve in the direction sought with a large enough effect in the signal ratio; the % refers to the signal ratio)
# Sequence of Tumor necrosis factor (Homo sapiens) (P01375 whole entry, looked up): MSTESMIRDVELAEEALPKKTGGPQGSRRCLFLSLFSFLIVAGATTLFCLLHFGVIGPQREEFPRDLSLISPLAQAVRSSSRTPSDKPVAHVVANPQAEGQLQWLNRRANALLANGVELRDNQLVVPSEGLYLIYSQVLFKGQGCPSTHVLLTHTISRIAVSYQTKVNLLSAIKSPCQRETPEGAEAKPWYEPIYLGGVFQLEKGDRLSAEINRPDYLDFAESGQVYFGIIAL
# Summary of the method: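 Secreted TNF-alpha from compound-treated THP-1 cells (17 hrs, 37 C) was quantified with a homogeneous time-resolved fluorescence antibody assay.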
# [2] = qHTS assay for environmental chemicals that activate the Aryl hydrocarbon Receptor (AhR) signaling pathway (AID 651777); conditions: 1A2-DRE human hepatoma cells, luciferase, 24 h; active compounds read high; further: nearly all actives have a fitted effect of over 15% in size
# Summary of the method: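 AhR activation is scored as a rise in luciferase from a stable DRE–CYP1A2 promoter construct in human hepatoma cells. Treatment lasts 24 hr at 37 C; detection uses One-Glo after 30 min at room temperature.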
# [3] = target: Peroxisome proliferator-activated receptor alpha (Homo sapiens) (UniProt Q07869); test: qHTS assay for small molecule agonists of the peroxisome proliferator-activated receptor alpha (PPARalpha) signaling pathway (AID 651778); conditions: PathHunter PPARalpha complementation, chemiluminescence, 6 h; active compounds read high
# Sequence of Peroxisome proliferator-activated receptor alpha (Homo sapiens) (Q07869 whole entry, looked up): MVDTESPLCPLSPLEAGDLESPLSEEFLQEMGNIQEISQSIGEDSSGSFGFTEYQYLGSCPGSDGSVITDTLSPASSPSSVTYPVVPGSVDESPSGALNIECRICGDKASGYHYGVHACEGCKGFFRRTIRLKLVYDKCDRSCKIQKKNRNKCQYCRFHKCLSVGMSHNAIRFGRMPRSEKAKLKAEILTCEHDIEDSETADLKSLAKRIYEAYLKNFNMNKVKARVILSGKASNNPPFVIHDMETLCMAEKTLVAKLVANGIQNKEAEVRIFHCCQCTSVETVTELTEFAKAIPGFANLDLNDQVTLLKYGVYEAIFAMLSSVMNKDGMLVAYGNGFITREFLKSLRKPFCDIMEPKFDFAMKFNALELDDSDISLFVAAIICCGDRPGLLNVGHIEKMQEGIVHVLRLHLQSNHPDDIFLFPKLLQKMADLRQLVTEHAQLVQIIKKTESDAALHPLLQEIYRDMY
# Summary of the method: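 Chemiluminescence from complemented enzyme reported PPARalpha activation in cells after 6 hr of compound treatment at 37 C. The detection reagent was incubated for 60 min at room temperature, and compounds were scored as agonists.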
# [4] = target: Nuclear receptor ROR-gamma (Homo sapiens) (UniProt P51449); test: qHTS assay for small molecule antagonists of the retinoid-related orphan receptor gamma (ROR-gamma) signaling pathway (AID 651802); further: nearly all actives have a fitted effect of over 60% in size; further: potency means the concentration at half of the fitted maximal effect
# Sequence of Nuclear receptor ROR-gamma (Homo sapiens) (P51449 whole entry, looked up): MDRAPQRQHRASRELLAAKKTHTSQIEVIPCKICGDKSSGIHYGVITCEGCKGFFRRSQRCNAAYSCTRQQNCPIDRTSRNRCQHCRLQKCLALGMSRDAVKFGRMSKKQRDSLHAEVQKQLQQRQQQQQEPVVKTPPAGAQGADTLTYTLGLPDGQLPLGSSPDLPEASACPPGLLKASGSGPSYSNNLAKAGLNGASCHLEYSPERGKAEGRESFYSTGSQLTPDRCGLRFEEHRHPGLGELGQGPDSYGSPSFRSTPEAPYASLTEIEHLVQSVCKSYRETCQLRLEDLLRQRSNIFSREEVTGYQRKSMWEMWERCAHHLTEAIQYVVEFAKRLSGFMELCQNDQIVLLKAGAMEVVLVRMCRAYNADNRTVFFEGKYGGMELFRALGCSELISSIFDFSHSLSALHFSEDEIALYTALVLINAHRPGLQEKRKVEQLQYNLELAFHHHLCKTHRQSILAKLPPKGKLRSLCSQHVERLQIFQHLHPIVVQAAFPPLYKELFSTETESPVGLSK
# Summary of the method: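 Antagonism is scored as a fall in luminescence from a RORE-luciferase reporter in CHO cells expressing ROR under a TET-inducible promoter, measured 16hr after doxycycline induction in the presence of compound.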
# [5] = qHTS assay for small molecule agonists of the antioxidant response element (ARE) signaling pathway measured by Nrf2-dependant transcriptional activity (AID 720636; active means well fitted curve in the direction sought with a large enough effect in the repeat runs; an effect the other way counts as inactive or inconclusive;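 further: HepG2 cells with an ARE-driven luciferase reporter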)
# Summary of the method: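 First, ARE-luc HepG2 cells attached for 6 hr at 37 C in 1% dialyzed FBS medium. Next, compound or DMSO was added and incubated 16 hr. Finally, ONE-Glo reagent was added and luminescence measured after 30 min.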
# [6] = qHTS assay for small molecule antagonists of the retinoid-related orphan receptor gamma (ROR-gamma) signaling pathway - cell viability counter screen (AID 720652; active means well fitted curve in the direction sought with a large enough effect in the repeat runs; an effect the other way counts as inactive or inconclusive;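 further: compound exposure lasted 16 hr before ATP read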; further: potency means the concentration at half of the fitted maximal effect)
# Summary of the method: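 Cytotoxicity is quantified via intracellular ATP (CellTiter-Glo luminescence) in doxycycline-induced CHO ROR response element-luciferase reporter cells treated with compound for 16 hr at 37 C, 5% CO2.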
# [7] = qHTS assay for small molecule agonists of the antioxidant response element (ARE) signaling pathway measured by Nrf2-dependant transcriptional activity - cell viability counter screen (AID 720653; active means well fitted curve in the direction sought with a large enough effect in the repeat runs; an effect the other way counts as inactive or inconclusive; further: potency means the concentration at half of the fitted maximal effect); conditions: ARE-bla HepG2 viability, CellTiter-Glo ATP luminescence, 16 h; max response: active compounds read low
# Summary of the method: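 Cytotoxicity counter screen: intracellular ATP quantified by CellTiter-Glo luminescence in the same ARE-bla HepG2 plates, after 16 h compound exposure and a 2 h beta-lactamase substrate step.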
# [8] = qHTS assay for small molecule disruptors of the mitochondrial membrane potential - 1 hr assay (AID 651754; calls by dose curve; further: nearly all actives have a fitted effect of over 35% in size; further: potency means the concentration at half of the fitted maximal effect)
# Summary of the method: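 Steps: seed HepG2 cells and let attach overnight; pin-transfer compound or vehicle; incubate 1 hr at 37C; add Mito-MPS dye for 30 min; read two-channel fluorescence for monomer and aggregate forms.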
# [9] = qHTS assay for small molecule disruptors of the mitochondrial membrane potential - 5 hr assay (AID 651755; calls by dose curve; further: nearly all actives have a fitted effect of over 40% in size; further: potency means the concentration at half of the fitted maximal effect)
# Summary of the method: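 HepG2, 2,000 cells/well, overnight attach; cpd or DMSO 5 hr, 37C/5% CO2; Mito-MPS 30 min 37C; fluor 490/535 + 540/590 nm.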
# [10] = qHTS assay to identify small molecules that stimulate interleukin-8 (IL-8) secretion (AID 651758; active means well fitted activation curve with a large enough effect in the signal ratio; the % refers to the signal ratio)
# Summary of the method: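 Secreted IL-8 measured by TR-FRET sandwich (cryptate and XL665 antibodies) from THP-1 cells exposed to compound overnight (16 hrs, 37 C).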
# [11] = target: Arylsulfatase A (Homo sapiens) (UniProt P15289); test: qHTS screen for enhancers of Arylsulfatase A (ASA1): LOPAC Validation Assay (AID 720538)
# Sequence of Arylsulfatase A (Homo sapiens) (P15289 whole entry, looked up): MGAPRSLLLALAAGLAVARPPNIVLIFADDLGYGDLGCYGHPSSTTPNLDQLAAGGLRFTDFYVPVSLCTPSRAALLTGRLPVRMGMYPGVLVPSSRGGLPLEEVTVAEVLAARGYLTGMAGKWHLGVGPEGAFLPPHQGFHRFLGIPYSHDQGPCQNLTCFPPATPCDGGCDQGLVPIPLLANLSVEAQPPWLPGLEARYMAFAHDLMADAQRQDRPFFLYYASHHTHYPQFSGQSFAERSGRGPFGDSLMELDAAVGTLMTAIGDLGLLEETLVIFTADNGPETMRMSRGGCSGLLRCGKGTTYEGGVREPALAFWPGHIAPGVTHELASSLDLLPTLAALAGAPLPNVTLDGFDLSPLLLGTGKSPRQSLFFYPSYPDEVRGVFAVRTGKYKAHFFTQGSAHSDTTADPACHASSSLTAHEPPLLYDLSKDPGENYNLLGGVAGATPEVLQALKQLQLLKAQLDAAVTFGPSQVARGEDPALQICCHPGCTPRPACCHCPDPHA
# Summary of the method: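 Enhancer assay in patient-derived MLD fibroblasts carrying ASA-I179S: 48 h compound exposure at 37 C, then 14 h room-temperature pNCS turnover (0.5 mM final) in lysis buffer. Read by fluorescence at 525/598 nm after NaOH stop.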
# [12] = qHTS for compounds that reverse cellular toxicity of Amyloid beta (A-beta) peptide in yeast: LOPAC Validation Assay (AID 720559)
# Summary of the method: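 Rescue of A-beta toxicity was scored as yeast growth by 600 nm absorbance after 48 hr at 30 C with compound. Normalization used DMSO (negative) and equimolar ferric chloride plus clioquinol (positive).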
# [13] = target: Hexokinase-4 (Homo sapiens) + Glucokinase regulatory protein (Homo sapiens) (UniProt P35557+Q14397); test: qHTS assay for inhibitors of recombinant human GCK-GKRP interaction: Diaphorase-coupled assay (AID 743205)
# Sequence of Hexokinase-4 (Homo sapiens) + Glucokinase regulatory protein (Homo sapiens) (P35557 whole entry, looked up): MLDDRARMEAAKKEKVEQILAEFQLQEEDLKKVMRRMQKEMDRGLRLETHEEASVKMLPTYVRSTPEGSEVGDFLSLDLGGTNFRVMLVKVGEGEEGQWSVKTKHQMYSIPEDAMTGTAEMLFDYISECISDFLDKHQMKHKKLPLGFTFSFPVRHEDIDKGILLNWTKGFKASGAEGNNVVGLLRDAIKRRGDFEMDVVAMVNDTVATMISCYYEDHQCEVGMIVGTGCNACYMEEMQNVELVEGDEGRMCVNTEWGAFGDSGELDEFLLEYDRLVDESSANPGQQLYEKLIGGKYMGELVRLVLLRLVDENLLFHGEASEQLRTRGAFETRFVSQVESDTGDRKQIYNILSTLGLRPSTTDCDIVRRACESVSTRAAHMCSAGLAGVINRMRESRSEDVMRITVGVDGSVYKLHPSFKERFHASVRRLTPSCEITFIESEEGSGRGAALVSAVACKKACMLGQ
# Sequence of Hexokinase-4 (Homo sapiens) + Glucokinase regulatory protein (Homo sapiens) (Q14397 whole entry, looked up): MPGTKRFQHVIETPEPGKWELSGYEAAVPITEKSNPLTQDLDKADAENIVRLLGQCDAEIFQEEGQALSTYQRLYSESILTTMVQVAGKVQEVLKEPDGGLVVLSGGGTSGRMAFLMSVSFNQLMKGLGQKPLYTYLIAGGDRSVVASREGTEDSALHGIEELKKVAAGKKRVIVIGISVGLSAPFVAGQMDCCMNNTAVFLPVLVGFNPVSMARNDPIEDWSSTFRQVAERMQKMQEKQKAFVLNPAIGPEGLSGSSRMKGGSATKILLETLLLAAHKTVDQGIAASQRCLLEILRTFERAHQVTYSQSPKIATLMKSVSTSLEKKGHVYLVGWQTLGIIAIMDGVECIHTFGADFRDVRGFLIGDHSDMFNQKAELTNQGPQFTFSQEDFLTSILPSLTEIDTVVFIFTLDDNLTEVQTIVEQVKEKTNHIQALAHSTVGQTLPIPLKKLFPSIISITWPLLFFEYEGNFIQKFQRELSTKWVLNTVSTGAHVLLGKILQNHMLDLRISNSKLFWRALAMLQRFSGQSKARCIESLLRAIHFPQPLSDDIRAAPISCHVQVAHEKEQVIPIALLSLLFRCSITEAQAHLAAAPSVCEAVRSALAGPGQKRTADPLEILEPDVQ
# Summary of the method: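 A kinetic fluorescence read (Ex 525/Em 590 nm, every minute for 30 minutes) tracked resorufin from a G6PDH-diaphorase coupled GCK reaction. It contained 10 nM GST-GCK, 10 nM FLAG-GKRP, 5 mM glucose, 0.4 mM ATP in Hepes pH 7.6. Normalized to with/without-enzyme DMSO controls.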
# [14] = qHTS for Activators of Parkin Expression: LOPAC Validation Assay (NLuc Reporter) (AID 720572)
# Summary of the method: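 Parkin promoter-driven FLuc/NLuc neuronal reporter cells; 24 h plating, 7-pt dose response, 24 h at 37 C/5% CO2; FLuc then NanoLuc reagent, 10 min each, luminescence; DMSO/positive control normalized.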
# [15] = qHTS for Activators of Parkin Expression: LOPAC Validation Assay (FLuc Reporter) (AID 720573)
# Summary of the method: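 FLuc signal from Parkin-promoter coincidence reporter neuronal cells, normalized to DMSO and positive control (100%). Cells (1,500/well) pre-incubated 24 h, then exposed to LOPAC compounds in 7-point dose response for 24 h at 37 C, 5% CO2.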
smiles,measurement,setting,value
NCCNCCNCCNCCN,outcome,[1],inactive
same,activation,[2],-0.491% and -2.35%
same,max response,[3],-1.59% and -2.29%
same,Potency,[4],inactive
same,outcome,[5],inactive
same,Potency,[6],inactive
same,max response,[7],-13.9% and 10.9%
CC(O)CN(CCN(CC(C)O)CC(C)O)CC(C)O (centres undefined),activation,[2],0.546%
same,max response,[3],-1.89%
same,outcome,[5],inactive
same,max response,[7],-0.296%
COC(=O)C1=C(C)NC(C)=C(C(=O)OC)C1c1ccccc1[N+](=O)[O-],Potency,[8],inactive
same,Potency,[9],inactive
same,outcome,[10],inactive
same,activation,[2],3.95%
same,max response,[3],-2.24%
same,Potency,[11],inactive
same,outcome,[12],inactive
same,max response,[7],-20.5%
same,outcome,[13],inactive
C[C@]12CC[C@@H]3c4ccc(O)cc4CC[C@H]3[C@@H]1CCC2=O,activation,[2],0.316%
same,max response,[3],-1.03%
same,outcome,[12],inactive
same,Potency,[14],inactive
same,outcome,[15],inactive
same,outcome,[5],inactive
same,max response,[7],-0.718%
same,outcome,[13],inactive
CN(C)CCCN1c2ccccc2Sc2ccc(Cl)cc21,activation,[2],3.61%
same,max response,[3],-0.127%
same,outcome,[12],inactive
same,Potency,[14],inactive
same,outcome,[15],inactive
same,outcome,[5],inactive
same,outcome,[13],inactive
Oc1cccc(O)c1,Potency,[8],inactive
same,Potency,[9],inactive
same,outcome,[1],inactive
same,activation,[2],2.18%
same,max response,[3],-10.6%
same,outcome,[5],inactive
same,max response,[7],0.509%
CC1(C)[C@@H]2CC[C@@]1(C)C(=O)C2,outcome,[1],inactive
same,activation,[2],1.1%
same,max response,[3],1.14%
same,Potency,[4],inactive
same,outcome,[5],inactive
same,Potency,[6],inactive
same,max response,[7],-10.3%
CCCc1c(OCCCCc2nn[nH]n2)ccc(C(C)=O)c1O,max response,[3],11.9%
same,outcome,[5],inactive
same,max response,[7],2.63%
CN(C)CCCN1c2ccccc2CCc2ccccc21,activation,[2],-0.861%
same,Potency,[11],inactive
same,outcome,[12],inactive
same,Potency,[14],inactive
same,outcome,[15],inactive
same,outcome,[5],inactive
same,max response,[7],-13.3%
C[C@]12C[C@H](O)[C@H]3[C@@H](CCC4=CC(=O)CC[C@@]43C)[C@@H]1CC[C@@H]2C(=O)CO,outcome,[1],inactive
same,activation,[2],-0.656% and -0.0877%
same,max response,[3],-1.77% and -2.82%
same,Potency,[11],inactive
same,outcome,[12],inactive
same,Potency,[14],inactive
same,outcome,[15],inactive
same,outcome,[5],inactive
same,Potency,[6],inactive
same,max response,[7],-15.9% and -13%
same,outcome,[13],inactive
CCCCCCCCCCCCOS(=O)(=O)O,Potency,[8],inactive
same,Potency,[9],inactive
same,outcome,[1],inactive
same,outcome,[10],inactive
same,activation,[2],1.08% [middle of 4 runs]
same,max response,[3],11.8% and 23.9% and 3.99%
same,Potency,[4],inactive
same,outcome,[5],inactive
same,Potency,[6],inactive
same,max response,[7],-1.36% [middle of 4 runs]
COc1ccc(Cl)cc1C(=O)NCCc1ccc(S(=O)(=O)NC(=O)NC2CCCCC2)cc1,activation,[2],1.06%
same,max response,[3],0.201%
same,Potency,[11],inactive
same,outcome,[12],inactive
same,outcome,[15],inactive
same,outcome,[5],inactive
same,max response,[7],-18.1%
same,outcome,[13],inactive
Cc1cc2nc3c(=O)[nH]c(=O)nc-3n(C[C@H](O)[C@H](O)[C@H](O)CO)c2cc1C,Potency,[8],5.96 µM (active)
same,Potency,[9],7.5 µM (active)
same,max response,[3],3.79%
same,Potency,[4],inactive
same,outcome,[5],inactive
same,Potency,[6],inactive
same,max response,[7],0.335%
Cc1c(O)cccc1C(=O)N[C@@H](CSc1ccccc1)[C@H](O)CN1C[C@H]2CCCC[C@H]2C[C@H]1C(=O)NC(C)(C)C,Potency,[8],42.2 µM (active)
same,Potency,[9],66.8 µM (active)
same,outcome,[1],inactive
same,activation,[2],-9.16%
same,max response,[3],-6.84%
same,Potency,[4],8.41 µM (active)
same,outcome,[5],inactive
same,Potency,[6],66.8 µM (active)
same,Potency,[7],44.7 µM (active)
